Shown are actives, neighbours in structure and some others; about 2.1% of the full set was active somewhere.
Ba/F3 V617F tox = loss of viability in JAK2V617F-driven Ba/F3 cells. Ba/F3 EpoR-JAK2V617F viability, ATP luminescence. inhibition, % at 5.6 µM. actives 1.1% (n = 220,000). AID 1446;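 active = inhibition above the campaign mean plus 3 SD over all tested compounds, cut at about 24% in these data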;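 also: cytokine-independent growth of Ba/F3 cells driven by EpoR plus mutant JAK2; 0% = DMSO-treated cells and 100% = JAK inhibitor I control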
aSyn 5UTR inh = 5' untranslated region of α-synuclein, MLPCN primary screen | alpha-synuclein 5'UTR reporter, inhibitor activity | inhibition, % (tested at 7.5 µM) | actives 0.82% (n = 300,000) | AID 1813; in the data active = inhibition above about 60%; inconclusive = no clear call, values can overlap the other calls;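 also: H4 neuroglioblastoma cells stably carrying SNCA 5'UTR luciferase fusion; 0% = DMSO wells and 100% = positive control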
IEC-6 cytotox = counter-screen for KLF5 inhibitors: cytotoxicity in IEC-6 cells; actives 0.78% (n = 290,000); IEC-6 cytotoxicity, luminescence viability; inhibition, % at 5 µM; AID 1825; in the data active = inhibition above about 22%;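 also: 0% = plate median of test compound wells and 100% = cytotoxic reference compound wells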
APP transl inh = APP translation inhibition. SH-SY5Y APP 5'UTR-luciferase reporter, luminescence. inhibition, % at 2 µM. actives 0.82% (n = 190,000). AID 1285;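 active = inhibition above a set limit, derived from the sample mean plus 3 SD, cut at about 45% in these data; inconclusive = one replicate passes the limit while the other fails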
KLF5 inhibitor = inhibitors of KLF5 expression; DLD-1 KLF5 promoter-luciferase reporter, luminescence; inhibition, % at 5 µM; actives 0.23% (n = 290,000); AID 1700;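 active = inhibition above a per-plate limit of that plate's mean compound inhibition plus 3 SD, cut at about 60% in these data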;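 also: 0% = DMSO wells and 100% = LY294002 at 200 µM; higher means less KLF5 promoter-driven luciferase light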
BaF3 parental = parental Ba/F3 viability inhibition as JAK2V617F counter-screen. actives 1.1% (n = 220,000). inhibition, % at 5.6 µM. CellTiter-Glo ATP luminescence;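 active = inhibition above a per-campaign cutoff, the mean inhibition of all tested compounds plus 3 SD, cut at about 27% in these data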;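 also: 0% = DMSO wells and 100% = JAK Inhibitor I control wells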
* = called active by the depositor; ? = inconclusive; . = no result given.

SMILES | Ba/F3 V617F tox | aSyn 5UTR inh | IEC-6 cytotox | APP transl inh | KLF5 inhibitor | BaF3 parental
CCOC(=O)c1c(NC(=O)CC)sc2c1CCN(Cc1ccccc1)C2 | . | -3 | 2 | . | -28 | .
CCCOc1ccc(/C=N/NC(=S)Nc2ccccc2[N+](=O)[O-])c(O)c1 | -3 | 101* | -1 | 46* | 35 | 4
O=C(NNC1=Nc2ccccc2SC1)c1ccc(Cl)cc1 | -3 | 96* | 12 | . | -42 | 0
CCCCOc1ccc(C)cc1CN(CCO)CCO | 1 | -4 | 2 | -13 | -30 | 4
COc1ccc(-c2c/c(=N\c3nc(-c4ccccc4)c(C)s3)c3ccccc3o2)cc1O | -7 | 75* | -5 | -1 | 4 | 0
COc1ccc(C(CC(=O)O)NC(=O)c2ccccc2[N+](=O)[O-])cc1 (stereo unspecified) | 0 | 4 | 2 | -5 | -18 | -5
COc1cc(NC(=O)CCc2nnc3ccc(N4CCOCC4)nn23)cc(OC)c1OC | . | 11 | -8 | . | -19 | .
COc1ccccc1-n1c(-c2ccccc2)c[nH]c1=S | -6 | -24 | 0 | -4 | -15 | -3
CN(CC(=O)Nc1ccccc1-c1ccccc1)Cc1ccccc1Cl | 1 | 17 | -8 | -13 | -20 | 7
COc1ccc(NC(=O)C(=O)N/N=C\c2ccc(CNC(=O)C(=O)Nc3ccc(C)c(C)c3)o2)c(OC)c1 | . | 88* | -1 | . | -34 | .
Cc1cccc(NS(=O)(=O)c2ccc(C(=O)N3CC(C)OC(C)C3)cc2)c1C (stereo unspecified) | . | 3 | . | . | . | .
O=C(Cc1cccc2ccccc12)N/N=C/c1ccc(Sc2cccc3cccnc23)o1 | -4 | 2 | 0 | 54* | -2 | 1
O=c1c(Cl)c(N2CCCCC2)cnn1-c1nc2ccccc2[nH]1 | 16 | 93* | 16 | -97 | 50 | 15
O=S(Cc1ccc(Br)cc1)Cc1nnc(SCc2ccc(Br)cc2)n1-c1ccccc1 (stereo unspecified) | 15 | 10 | 7 | 15 | 17 | 34*
N=c1n(Cc2ccccc2)c2ccccc2n1Cc1ccccc1 | 4 | 5 | 9 | -3 | -3 | 0
Cc1ccccc1Cn1cc(NC(=O)c2noc(C(C)C)c2[N+](=O)[O-])cn1 | . | 106* | -6 | . | -28 | .
CCOC(=O)COc1ccc2ccccc2c1/C=C/[N+](=O)[O-] | 1 | 3 | 3 | 62* | -6 | 6
O=C(c1cccs1)c1no[n+]([O-])c1C(=O)c1cccs1 | 5 | 63* | -3 | -9 | -7 | 1
Cc1ccc(Cl)c(NC(=O)CN2CCNC(=O)C2)c1Cl | 3 | 11 | -1 | -14 | -38 | 9
Cc1cccc(-n2ncc3c2CCCC3NC(=O)CCN2CCCO2)c1C (stereo unspecified) | . | 4 | 4 | . | -13 | .
C=CCn1c(O)c(N=NC(=S)Nc2cccc(C)c2)c2ccccc21 | 4 | 94* | 20 | 66* | -14 | 7
O=C1CC(c2cc(F)ccc2F)c2cc3c(cc2N1)CCC3 (stereo unspecified) | 3 | 25 | 17 | 84* | -21 | 2
O=C(Nc1ccc(Cl)cc1)Nc1csc([N+](=O)[O-])c1 | 30* | 1 | 5 | . | -16 | 72*
O=S(=O)(c1ccc2c(c1)C(=NO)c1cc(S(=O)(=O)N3CCCCC3)ccc1-2)N1CCCCC1 | 2 | 96* | 9 | 5 | -6 | -3
COc1cccc(-c2nc(-c3ccccn3)no2)c1 | 5 | 104* | -10 | -35 | 26 | 7
SMILES | Ba/F3 V617F tox | aSyn 5UTR inh | IEC-6 cytotox | APP transl inh | KLF5 inhibitor | BaF3 parental
CCc1cc(SC#N)cc(CC)c1NC(=O)CCl | 7 | -31 | -2 | 10 | -1 | 9
c1coc(CNc2nc(-c3cccs3)cs2)c1 | 1 | 107* | 3 | -40 | -54 | 3
N#Cc1c(Cl)nsc1NC(=O)c1ccccc1 | 29* | -66 | 13 | 2 | 7 | 40*
Cc1onc(C(=O)Nc2cccnc2Cl)c1[N+](=O)[O-] | -2 | 9 | 7 | -13 | -35 | 2
CC(C)(C)OC(=O)CNC(=O)c1nc[nH]c1C(=O)N1CCc2ccccc2C1 | . | -1 | -6 | . | 12 | .
O=C(CN1C(=O)C2CCCCC2C1=O)Nc1cccc([N+](=O)[O-])c1 (stereo unspecified) | . | -14 | . | . | . | .
CCCCN(C)S(=O)(=O)c1ccc(C(=O)Nc2nnc(-c3cccs3)o2)cc1 | 1 | 81* | -11 | 36 | 25 | 1
CN(Cc1ccccc1)C(=O)Cn1c(=O)c2cccn2c2cccnc21 | . | 11 | 1 | . | -20 | .
COc1ccccc1-c1cc(C(F)(F)F)nc(S(C)(=O)=O)n1 | 5 | -27 | 8 | 4 | 5 | 7
